# This excerpt belongs to a sample that is enriched for the strongest signals.
# Legend:
# Assay in all cases: glycan array binding signal (z-score within array); higher = stronger binding
# Conditions in all cases: glycan notation: IUPAC condensed, linker removed
# Fuc(a1-2)Gal = molecular target: Fuc(a1-2)Gal
# Outline: (§1)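 Glycan array binding is given as a within-array Z-score, which can be read as non-binding when negative. The arrays, 3228 of them, came from the Consortium for Functional Glycomics database and were retained only where the protein sequence was available. Z-scores were averaged across arrays of the same protein sequence at different concentrations or buffers and across linkers.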
# [1] = molecular target: Fuc(a1-2)Gal(b1-3)GlcNAc(b1-2)Man(a1-3)[Fuc(a1-2)Gal(b1-3)GlcNAc(b1-2)Man(a1-6)]Man(b1-4)GlcNAc(b1-4)GlcNAc
# Outline: as §1
# [2] = molecular target: Fuc(a1-2)Gal(b1-3)[Fuc(a1-4)]GlcNAc(b1-2)Man(a1-3)[Fuc(a1-2)Gal(b1-3)[Fuc(a1-4)]GlcNAc(b1-2)Man(a1-6)]Man(b1-4)GlcNAc(b1-4)[Fuc(a1-6)]GlcNAc(b1-4)[Fuc(a1-6)]GlcNAc
# Outline: as §1
# [3] = molecular target: Fuc(a1-2)Gal(b1-4)[Fuc(a1-3)]GlcNAc(b1-2)[Fuc(a1-2)Gal(b1-4)[Fuc(a1-3)]GlcNAc(b1-4)]Man(a1-3)[Fuc(a1-2)Gal(b1-4)[Fuc(a1-3)]GlcNAc(b1-2)Man(a1-6)]Man(b1-4)GlcNAc(b1-4)GlcNAc
# Outline: as §1
# [4] = molecular target: Fuc(a1-2)Gal(b1-4)[Fuc(a1-3)]GlcNAc(b1-3)Gal(b1-4)[Fuc(a1-3)]GlcNAc(b1-3)Gal(b1-4)[Fuc(a1-3)]GlcNAc
# Outline: as §1
# Fuc(a1-2)Gal6S(b1-4)Glc = molecular target: Fuc(a1-2)Gal6S(b1-4)Glc
# Outline: as §1
# [5] = molecular target: Fuc(a1-2)[Gal(a1-3)]Gal(b1-3)GlcNAc(b1-2)Man(a1-3)[Fuc(a1-2)[Gal(a1-3)]Gal(b1-3)GlcNAc(b1-2)Man(a1-6)]Man(b1-4)GlcNAc(b1-4)[Fuc(a1-6)]GlcNAc
# Outline: as §1
# [6] = molecular target: Fuc(a1-2)[Gal(a1-3)]Gal(b1-4)GlcNAc
# Outline: as §1
# [7] = molecular target: Fuc(a1-2)[Gal(a1-3)]Gal(b1-4)GlcNAc(b1-2)Man
# Outline: as §1
# [8] = molecular target: Fuc(a1-2)[GalNAc(a1-3)]Gal(b1-4)GlcNAc(b1-2)Man
# Outline: as §1
# [9] = molecular target: Fuc(a1-2)[GalNAc(a1-3)]Gal(b1-4)GlcNAc(b1-3)GalNAc
# Outline: as §1
# [10] = molecular target: Fuc(a1-3)[Gal(b1-4)]GlcNAc(b1-6)[Gal(b1-3)GlcNAc(b1-3)]Gal(b1-4)Glc
# Outline: as §1
# [11] = molecular target: Fuc(a1-3)[Gal3S(b1-4)]GlcNAc
# Outline: as §1
# Gal(a1-4)Gal(b1-4)Glc = molecular target: Gal(a1-4)Gal(b1-4)Glc
# Outline: as §1
# Gal(b1-3)GlcNAc = molecular target: Gal(b1-3)GlcNAc
# Outline: as §1
# [12] = molecular target: Gal(b1-3)GlcNAc(a1-6)Gal(b1-4)GlcNAc
# Outline: as §1
# [13] = molecular target: Gal(b1-3)GlcNAc(b1-2)Man(a1-3)[Gal(b1-3)GlcNAc(b1-2)Man(a1-6)]Man(b1-4)GlcNAc(b1-4)GlcNAc
# Outline: as §1
# [14] = molecular target: Gal(b1-3)GlcNAc(b1-2)Man(a1-3)[Gal(b1-3)GlcNAc(b1-2)Man(a1-6)]Man(b1-4)GlcNAc(b1-4)[Fuc(a1-6)]GlcNAc
# Outline: as §1
# [15] = molecular target: Gal(b1-3)GlcNAc(b1-3)Gal(b1-3)GlcNAc
# Outline: as §1
# [16] = molecular target: Gal(b1-3)GlcNAc(b1-3)Gal(b1-4)GlcNAc
# Outline: as §1
# [17] = molecular target: Gal(b1-3)GlcNAc(b1-3)Gal(b1-4)GlcNAc(b1-2)[Gal(b1-3)GlcNAc(b1-3)Gal(b1-4)GlcNAc(b1-6)]Man(a1-6)[Gal(b1-3)GlcNAc(b1-3)Gal(b1-4)GlcNAc(b1-2)Man(a1-3)]Man(b1-4)GlcNAc(b1-4)[Fuc(a1-6)]GlcNAc
# Outline: as §1
# [18] = molecular target: Gal(b1-3)GlcNAc(b1-3)Gal(b1-4)GlcNAc(b1-3)Gal(b1-4)GlcNAc(b1-2)[Gal(b1-3)GlcNAc(b1-3)Gal(b1-4)GlcNAc(b1-3)Gal(b1-4)GlcNAc(b1-6)]Man(a1-6)[Gal(b1-3)GlcNAc(b1-3)Gal(b1-4)GlcNAc(b1-3)Gal(b1-4)GlcNAc(b1-2)Man(a1-3)]Man(b1-4)GlcNAc(b1-4)[Fuc(a1-6)]GlcNAc
# Outline: as §1
# [19] = molecular target: Gal(b1-3)[Fuc(a1-4)]GlcNAc(b1-3)Gal(b1-4)[Fuc(a1-3)]GlcNAc
# Outline: as §1
# [20] = molecular target: Gal(b1-3)[Neu5Ac(b2-6)]GalNAc
# Outline: as §1
# [21] = molecular target: Gal(b1-4)GlcNAc(b1-3)Gal(b1-4)GlcNAc
# Outline: as §1
# [22] = molecular target: Gal(b1-4)GlcNAc(b1-3)Gal(b1-4)GlcNAc(b1-2)Man(a1-3)[Gal(b1-4)GlcNAc(b1-3)Gal(b1-4)GlcNAc(b1-2)Man(a1-6)]Man(b1-4)GlcNAc(b1-4)[Fuc(a1-6)]GlcNAc
# Outline: as §1
# [23] = molecular target: Gal(b1-4)GlcNAc(b1-3)Gal(b1-4)GlcNAc(b1-3)Gal(b1-4)GlcNAc(b1-3)Gal(b1-4)GlcNAc(b1-2)Man(a1-3)[Gal(b1-4)GlcNAc(b1-3)Gal(b1-4)GlcNAc(b1-3)Gal(b1-4)GlcNAc(b1-3)Gal(b1-4)GlcNAc(b1-2)Man(a1-6)]Man(b1-4)GlcNAc(b1-4)GlcNAc
# Outline: as §1
# [24] = molecular target: Gal(b1-4)GlcNAc(b1-3)Gal(b1-4)GlcNAc(b1-3)Gal(b1-4)GlcNAc(b1-3)Gal(b1-4)GlcNAc(b1-2)Man(a1-3)[Gal(b1-4)GlcNAc(b1-3)Gal(b1-4)GlcNAc(b1-3)Gal(b1-4)GlcNAc(b1-3)Gal(b1-4)GlcNAc(b1-2)Man(a1-6)]Man(b1-4)GlcNAc(b1-4)[Fuc(a1-6)]GlcNAc
# Outline: as §1
# [25] = molecular target: Gal(b1-4)GlcNAc(b1-3)Gal(b1-4)GlcNAc(b1-3)Gal(b1-4)GlcNAc(b1-3)Gal(b1-4)GlcNAc(b1-2)[Gal(b1-4)GlcNAc(b1-3)Gal(b1-4)GlcNAc(b1-3)Gal(b1-4)GlcNAc(b1-3)Gal(b1-4)GlcNAc(b1-6)]Man(a1-6)[Gal(b1-4)GlcNAc(b1-3)Gal(b1-4)GlcNAc(b1-3)Gal(b1-4)GlcNAc(b1-3)Gal(b1-4)GlcNAc(b1-2)Man(a1-3)]Man(b1-4)GlcNAc(b1-4)[Fuc(a1-6)]GlcNAc
# Outline: as §1
# [26] = molecular target: Gal(b1-4)GlcNAc(b1-3)Gal(b1-4)GlcNAc(b1-3)Gal(b1-4)GlcNAc(b1-3)Gal(b1-4)GlcNAc(b1-3)Gal(b1-4)GlcNAc(b1-2)[Gal(b1-4)GlcNAc(b1-3)Gal(b1-4)GlcNAc(b1-3)Gal(b1-4)GlcNAc(b1-3)Gal(b1-4)GlcNAc(b1-3)Gal(b1-4)GlcNAc(b1-6)]Man(a1-6)[Gal(b1-4)GlcNAc(b1-3)Gal(b1-4)GlcNAc(b1-3)Gal(b1-4)GlcNAc(b1-3)Gal(b1-4)GlcNAc(b1-3)Gal(b1-4)GlcNAc(b1-2)Man(a1-3)]Man(b1-4)GlcNAc(b1-4)[Fuc(a1-6)]GlcNAc
# Outline: as §1
# Gal(b1-4)GlcNAc6P = molecular target: Gal(b1-4)GlcNAc6P
# Outline: as §1
# Gal6S(b1-4)GlcNAc6S = molecular target: Gal6S(b1-4)GlcNAc6S
# Outline: as §1
# Glc(b1-6)Glc = molecular target: Glc(b1-6)Glc
# Outline: as §1
# [27] = molecular target: GlcA3S(b1-3)Gal(b1-4)GlcNAc(b1-2)Man
# Outline: as §1
# [28] = molecular target: GlcNAc(a1-4)Gal(b1-4)GlcNAc(b1-3)Gal(b1-4)GlcNAc(b1-3)Gal(b1-4)GlcNAc
# Outline: as §1
# [29] = molecular target: GlcNAc(b1-3)Gal(b1-4)GlcNAc
# Outline: as §1
# [30] = molecular target: GlcNAc(b1-4)Gal(b1-4)GlcNAc
# Outline: as §1
# Kdn(a2-6)Gal(b1-4)GlcNAc = molecular target: Kdn(a2-6)Gal(b1-4)GlcNAc
# Outline: as §1
# [31] = molecular target: Man(a1-2)Man(a1-2)Man(a1-3)Man
# Outline: as §1
# [32] = molecular target: Neu5Ac(a2-3)Gal(b1-3)GlcNAc(b1-3)Gal(b1-4)GlcNAc
# Outline: as §1
# [33] = molecular target: Neu5Ac(a2-3)Gal(b1-4)GlcNAc
# Outline: as §1
# [34] = molecular target: Neu5Ac(a2-3)Gal(b1-4)[Fuc(a1-3)]GlcNAc(b1-6)[Gal(b1-3)]GalNAc
# Outline: as §1
# Neu5Ac(a2-6)GalNAc = molecular target: Neu5Ac(a2-6)GalNAc
# Outline: as §1
# Neu5Ac(a2-8)Neu5Ac = molecular target: Neu5Ac(a2-8)Neu5Ac
# Outline: as §1
# [35] = molecular target: Neu5Ac(a2-8)Neu5Ac(a2-8)Neu5Ac
# Outline: as §1
# Neu5Ac(b2-6)GalNAc = molecular target: Neu5Ac(b2-6)GalNAc
# Outline: as §1
# [36] = molecular target: Neu5Gc(a2-3)Gal(b1-3)[Fuc(a1-4)]GlcNAc
# Outline: as §1
# [37] = molecular target: Neu5Gc(a2-8)Neu5Ac(a2-3)Gal(b1-4)GlcNAc
# Outline: as §1
binder,measurement,setting,value
"SGC, Q9M345 (protein) QNLNFTYNGFHPPLTDISLQGLATVTPNGLLKLTNTSVQKTGHAFCTERIRFKDSQNGNVSSFSTTFVFAIHSQIPTLSGHGIAFVVAPTLGLPFALPSQYIGLFNISNNGNDTNHIFAVEFDTIQSSEFGDPNDNHVGIDLNGLRSANYSTAGYRDDHDKFQNLSLISRKRIQVWIDYDNRSHRIDVTVAPFDSDKPRKPLVSYVRDLSSILLEDMYVGFSSATGSVLSEHFLVGWSFRLNGEAPMLSLSKLPKLPRFEPRRIS",glycan array binding signal (z-score),Fuc(a1-2)Gal,-0.354
same,glycan array binding signal (z-score),[1],3.64
same,glycan array binding signal (z-score),[2],-0.292
same,glycan array binding signal (z-score),[3],-0.12
same,glycan array binding signal (z-score),[4],-0.332
same,glycan array binding signal (z-score),Fuc(a1-2)Gal6S(b1-4)Glc,-0.377
same,glycan array binding signal (z-score),[5],-0.4
same,glycan array binding signal (z-score),[6],-0.374
same,glycan array binding signal (z-score),[7],-0.352
same,glycan array binding signal (z-score),[8],-0.4
same,glycan array binding signal (z-score),[9],-0.344
same,glycan array binding signal (z-score),[10],-0.291
same,glycan array binding signal (z-score),[11],-0.299
same,glycan array binding signal (z-score),Gal(a1-4)Gal(b1-4)Glc,-0.292
same,glycan array binding signal (z-score),Gal(b1-3)GlcNAc,-0.208
same,glycan array binding signal (z-score),[12],0.154
same,glycan array binding signal (z-score),[13],3.77
same,glycan array binding signal (z-score),[14],6.74
same,glycan array binding signal (z-score),[15],0.723
same,glycan array binding signal (z-score),[16],-0.434
same,glycan array binding signal (z-score),[17],5.28
same,glycan array binding signal (z-score),[18],4.72
same,glycan array binding signal (z-score),[19],-0.357
same,glycan array binding signal (z-score),[20],-0.305
same,glycan array binding signal (z-score),[21],-0.296
same,glycan array binding signal (z-score),[22],4.81
same,glycan array binding signal (z-score),[23],4.57
same,glycan array binding signal (z-score),[24],5.27
same,glycan array binding signal (z-score),[25],8.45
same,glycan array binding signal (z-score),[26],5.39
same,glycan array binding signal (z-score),Gal(b1-4)GlcNAc6P,-0.448
same,glycan array binding signal (z-score),Gal6S(b1-4)GlcNAc6S,0.254
same,glycan array binding signal (z-score),Glc(b1-6)Glc,-0.344
same,glycan array binding signal (z-score),[27],-0.501
same,glycan array binding signal (z-score),[28],-0.351
same,glycan array binding signal (z-score),[29],-0.367
same,glycan array binding signal (z-score),[30],-0.349
same,glycan array binding signal (z-score),Kdn(a2-6)Gal(b1-4)GlcNAc,-0.393
same,glycan array binding signal (z-score),[31],-0.36
same,glycan array binding signal (z-score),[32],-0.413
same,glycan array binding signal (z-score),[33],-0.311
same,glycan array binding signal (z-score),[34],8.35
same,glycan array binding signal (z-score),Neu5Ac(a2-6)GalNAc,-0.34
same,glycan array binding signal (z-score),Neu5Ac(a2-8)Neu5Ac,-0.356
same,glycan array binding signal (z-score),[35],-0.347
same,glycan array binding signal (z-score),Neu5Ac(b2-6)GalNAc,-0.286
same,glycan array binding signal (z-score),[36],-0.349
same,glycan array binding signal (z-score),[37],-0.365
